Test results: PubChem BioAssay (NCATS)
Records with an inconclusive call do not appear. A call without a number means that no potency is given here. A number with no mark means an inactive call. Active and inactive are the calls of the source. Calls follow the shape of the dose curve; as a rule, active = well fitted curve in the direction sought with a large enough effect; inconclusive = small, poorly fitted or top-dose-only effect, or another doubt; inactive = no such curve, though single readings can be large; an effect the other way counts as inactive or inconclusive.

Legend:
NIH3T3 = assay: qHTS assay to identify novel small-molecules to repurpose for Merkel cell carcinoma treatment (AID 1296009); details: MCC and control cell lines, CellTiter-Glo viability, 72 h; at 44.8 µM (top of the series) unless noted; also: nearly all actives have a fitted effect of over 60% in size
How it was run: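 72 hr, 37 degree celsius; NPC 8-pt / MIPE 11-pt dose response; compound pinned in DMSO; CellTiter-Glo, 10 min RT, luminescence; normalized to no-cell and DMSO controls.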

C33A = assay: Primary qHTS to identify gynecologic anti-cancer compounds using libraries of approved drugs and bioactive compounds (AID 1345084); details: Gynecologic cancer cell panel viability, ATPlite luminescence, 48 h; series mostly up to 57.5 µM; also: nearly all actives have a fitted effect of over 55% in size; also: potency is read from the fitted curve at half-maximal effect
How it was run: (§1)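 Cell viability after 48 h drug treatment, ATPlite luminescence readout; five doses.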

CAOV3 = assay: as above; details: Gynecologic cancer cell panel viability, ATPlite luminescence, 48 h; series mostly up to 57.5 µM
How it was run: as §1

CASKI = assay: as above; details: Gynecologic cancer cell panel viability, ATPlite luminescence, 48 h; series mostly up to 57.5 µM
How it was run: as §1

Es-2 = assay: as above; details: Gynecologic cancer cell panel viability, ATPlite luminescence, 48 h; series mostly up to 57.5 µM
How it was run: as §1

HeLa = assay: as above; details: Gynecologic cancer cell panel viability, ATPlite luminescence, 48 h; series mostly up to 57.5 µM
How it was run: as §1

Hek293T = assay: as above; details: Gynecologic cancer cell panel viability, ATPlite luminescence, 48 h, control line for the selectivity index; series mostly up to 57.5 µM
How it was run: as §1

JEG-3 = assay: as above; details: Gynecologic cancer cell panel viability, ATPlite luminescence, 48 h; series mostly up to 57.5 µM
How it was run: as §1

OV90 = assay: as above; details: Gynecologic cancer cell panel viability, ATPlite luminescence, 48 h; series mostly up to 57.5 µM
How it was run: as §1

PA-1 = assay: as above; details: Gynecologic cancer cell panel viability, ATPlite luminescence, 48 h; series mostly up to 57.5 µM
How it was run: as §1

SKOV3 = assay: as above; details: Gynecologic cancer cell panel viability, ATPlite luminescence, 48 h; series mostly up to 57.5 µM
How it was run: as §1

Tov112D = assay: as above; details: Gynecologic cancer cell panel viability, ATPlite luminescence, 48 h; series mostly up to 57.5 µM
How it was run: as §1

Tov-21-G = assay: as above; details: Gynecologic cancer cell panel viability, ATPlite luminescence, 48 h; series mostly up to 57.5 µM
How it was run: as §1

CNC(C)C(=O)NC(C(=O)N1CCCC1C(=O)Nc1cccc2ncccc12)C(C)C (configuration not stated)
outcome (NIH3T3): inactive | Potency (C33A): inactive | Potency (CAOV3): 10 µM (active) | outcome (CASKI): inactive | Potency (Es-2): inactive | Potency (HeLa): inactive | Potency (Hek293T): inactive | Potency (JEG-3): inactive | Potency (OV90): inactive | Potency (PA-1): inactive | Potency (SKOV3): 7.94 µM (active) | Potency (Tov112D): inactive

CC[C@H](NC(=O)c1c(O)c(-c2ccccc2)nc2ccccc12)c1ccccc1
outcome (NIH3T3): inactive | Potency (C33A): inactive | Potency (CAOV3): inactive | outcome (CASKI): inactive | Potency (Es-2): inactive | Potency (HeLa): inactive | Potency (Hek293T): inactive | Potency (JEG-3): inactive | Potency (OV90): inactive | Potency (PA-1): inactive | Potency (SKOV3): inactive | Potency (Tov-21-G): inactive | Potency (Tov112D): inactive

CCCN(CCN1CCN(c2ccccc2OC)CC1)C1CCc2ncsc2C1 (configuration not stated)
outcome (NIH3T3): inactive | Potency (C33A): inactive | Potency (CAOV3): inactive | outcome (CASKI): inactive | Potency (Es-2): inactive | Potency (HeLa): inactive | Potency (Hek293T): inactive | Potency (JEG-3): inactive | Potency (OV90): inactive | Potency (PA-1): inactive | Potency (Tov-21-G): inactive | Potency (Tov112D): inactive

C/C=C/C=C/C=C/C(=O)O[C@@H]1C=C(CO)[C@](O)(CO)[C@@]2(C)CCCC(C)(C)[C@H]12
outcome (NIH3T3): inactive | Potency (C33A): inactive | Potency (CAOV3): inactive | outcome (CASKI): inactive | Potency (Es-2): inactive | Potency (HeLa): inactive | Potency (Hek293T): inactive | Potency (JEG-3): inactive | Potency (OV90): inactive | Potency (PA-1): inactive | Potency (Tov-21-G): inactive | Potency (Tov112D): inactive

CC(C)CC[C@@H](O)[C@](C)(O)[C@H]1CC[C@@]2(O)C3=CC(=O)[C@@H]4C[C@@H](O)[C@@H](O)C[C@]4(C)[C@H]3CC[C@]12C
outcome (NIH3T3): inactive | Potency (C33A): inactive | Potency (CAOV3): inactive | outcome (CASKI): inactive | Potency (Es-2): inactive | Potency (HeLa): inactive | Potency (Hek293T): inactive | Potency (JEG-3): inactive | Potency (OV90): inactive | Potency (PA-1): inactive | Potency (Tov-21-G): inactive | Potency (Tov112D): inactive

COc1cccc(OC)c1-c1cc(C(=O)N[C@@H](CC(C)C)C(=O)O)nn1-c1ccnc2cc(Cl)ccc12
outcome (NIH3T3): inactive | Potency (C33A): inactive | Potency (CAOV3): inactive | outcome (CASKI): inactive | Potency (Es-2): inactive | Potency (HeLa): inactive | Potency (Hek293T): inactive | Potency (JEG-3): inactive | Potency (OV90): inactive | Potency (PA-1): inactive | Potency (Tov-21-G): inactive | Potency (Tov112D): inactive

O=C(COCC(=O)N1CCN(C(c2ccccc2)c2ccccc2)CC1)Nc1ccc(Cl)cc1C(=O)O
outcome (NIH3T3): inactive | Potency (C33A): inactive | Potency (CAOV3): inactive | outcome (CASKI): inactive | Potency (Es-2): inactive | Potency (HeLa): inactive | Potency (Hek293T): inactive | Potency (JEG-3): inactive | Potency (OV90): inactive | Potency (PA-1): inactive | Potency (Tov-21-G): inactive | Potency (Tov112D): inactive

CN(C)CC(c1ccc(O)cc1)C1(O)CCCCC1 (configuration not stated)
outcome (NIH3T3): inactive | Potency (C33A): inactive | Potency (CAOV3): inactive | outcome (CASKI): inactive | Potency (Es-2): inactive | Potency (HeLa): inactive | Potency (Hek293T): inactive | Potency (JEG-3): inactive | Potency (OV90): inactive | Potency (PA-1): inactive | Potency (SKOV3): inactive | Potency (Tov112D): inactive

C[C@@H]1O[C@@H](O[C@H]2[C@@H]3C=CO[C@@H](O[C@@H]4O[C@H](CO)[C@@H](O)[C@H](O)[C@H]4O)[C@@H]3[C@@]3(CO)O[C@@H]23)[C@H](O)[C@H](OC(=O)/C=C/c2ccc(O)c(O)c2)[C@H]1O
outcome (NIH3T3): inactive [at 17.4 µM] | Potency (C33A): inactive | Potency (CAOV3): inactive | outcome (CASKI): inactive | Potency (Es-2): inactive | Potency (HeLa): inactive | Potency (Hek293T): inactive | Potency (JEG-3): inactive | Potency (OV90): inactive | Potency (PA-1): inactive | Potency (Tov-21-G): inactive

C[C@H]1[C@@H](O)[C@H](O)C2[C@]3(C)C([C@@H](O)[C@H]4OC(=O)[C@@H]1[C@@]24C)[C@](C)(O)C=C[C@H]3O[C@@H]1O[C@H](CO)[C@@H](O)[C@H](O)[C@H]1O (some centres not stated)
outcome (NIH3T3): inactive [at 17.4 µM] | Potency (C33A): inactive | Potency (CAOV3): inactive | outcome (CASKI): inactive | Potency (Es-2): inactive | Potency (HeLa): inactive | Potency (Hek293T): inactive | Potency (JEG-3): inactive | Potency (OV90): inactive | Potency (PA-1): inactive | Potency (Tov-21-G): inactive | Potency (Tov112D): inactive

O=C(O)c1cc(C(F)(F)F)ccc1N1CC[C@H](OCc2ccccn2)C1
outcome (NIH3T3): inactive | Potency (C33A): inactive | Potency (CAOV3): inactive | outcome (CASKI): inactive | Potency (Es-2): inactive | Potency (HeLa): inactive | Potency (Hek293T): inactive | Potency (JEG-3): inactive | Potency (OV90): inactive | Potency (PA-1): inactive | Potency (SKOV3): inactive | Potency (Tov-21-G): inactive | Potency (Tov112D): inactive

COc1cc2c(cc1O)CC(O)(CO)C(CO)C2c1ccc(OC2OC(CO)C(O)C(O)C2O)c(OC)c1 (configuration not stated)
outcome (NIH3T3): inactive [at 17.4 µM] | Potency (C33A): inactive | Potency (CAOV3): inactive | outcome (CASKI): inactive | Potency (Es-2): inactive | Potency (HeLa): inactive | Potency (Hek293T): inactive | Potency (JEG-3): inactive | Potency (OV90): inactive | Potency (PA-1): inactive | Potency (SKOV3): inactive | Potency (Tov-21-G): inactive | Potency (Tov112D): inactive

CC1=CC(=O)CC(C)(C)[C@@]1(O)/C=C/C(C)O[C@@H]1O[C@H](CO)[C@@H](O)[C@H](O)[C@H]1O (some centres not stated)
outcome (NIH3T3): inactive [at 17.4 µM] | Potency (C33A): inactive | Potency (CAOV3): inactive | outcome (CASKI): inactive | Potency (Es-2): inactive | Potency (HeLa): inactive | Potency (Hek293T): inactive | Potency (JEG-3): inactive | Potency (OV90): inactive | Potency (PA-1): inactive | Potency (Tov-21-G): inactive | Potency (Tov112D): inactive

CC(C)C1(O)C=C2C(=O)CC3C(C)(C(=O)O)CCCC3(C)C2CC1 (configuration not stated)
outcome (NIH3T3): inactive | Potency (C33A): inactive | Potency (CAOV3): inactive | outcome (CASKI): inactive | Potency (Es-2): inactive | Potency (HeLa): inactive | Potency (Hek293T): inactive | Potency (JEG-3): inactive | Potency (OV90): inactive | Potency (PA-1): inactive | Potency (Tov-21-G): inactive | Potency (Tov112D): inactive

CC1(C)CC[C@]2(C(=O)O)CC[C@]3(C)C(=CCC4[C@@]5(C)CC[C@H](O[C@@H]6O[C@H](C(=O)O)[C@@H](O)[C@H](O[C@@H]7O[C@H](CO)[C@H](O)[C@H](O)[C@H]7O)[C@H]6O[C@@H]6O[C@H](CO)[C@@H](O)[C@H](O)[C@H]6O)C(C)(C)C5CC[C@]43C)[C@@H]2C1 (some centres not stated)
outcome (NIH3T3): inactive [at 4.96 µM] | activity change, negative = cytotoxicity (C33A): 4.15% [at 6.55 µM] | activity change, negative = cytotoxicity (CAOV3): 0.251% [at 6.55 µM] | activity change, negative = cytotoxicity (CASKI): 11.8% [at 6.55 µM] | activity change, negative = cytotoxicity (Es-2): -0.476% [at 6.55 µM] | activity change, negative = cytotoxicity (HeLa): -1.9% [at 6.55 µM] | activity change, negative = cytotoxicity (Hek293T): -0.735% [at 6.55 µM] | activity change, negative = cytotoxicity (JEG-3): 4.16% [at 6.55 µM] | activity change, negative = cytotoxicity (OV90): 8.65% [at 6.55 µM] | activity change, negative = cytotoxicity (PA-1): 2.41% [at 6.55 µM] | activity change, negative = cytotoxicity (Tov-21-G): -6.57% [at 6.55 µM] | activity change, negative = cytotoxicity (Tov112D): -3.27% [at 6.55 µM]
